Compound activity from PubChem BioAssay.
JMJD2A Tudor: inhibitors of human JMJD2A Tudor domain. O75164. AlphaScreen JMJD2A-Tudor / H3K4me3 peptide binding. Potency, µM (top dose mostly 114 µM), most hits filed as inhibitors. 390,000 compounds, 4.4% hits. AID 504339; further: nearly all actives have a fitted effect of over 50% in size
BAZ2B inh: inhibitors of human BAZ2B bromodomain; 360,000 compounds, 4.4% hits; AlphaScreen BAZ2B-H3K14Ac peptide displacement; Potency, µM (doses to about 114 µM), most hits filed as inhibitors; AID 504333; further: nearly all actives have a fitted effect of over 60% in size
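Complex of BAZ2B and biotin-H3K14Ac (50 nM apiece) forms over 30 min at RT, then faces library compounds up to 110 uM for another 30 min; AlphaScreen beads added, 20 min dark incubation, luminescence read.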
G9a block: inhibitors of human histone lysine methyltransferase G9a; 350,000 compounds, 8.8% hits; AID 504332; Q96KQ7; G9a H3K9 monomethylation, AlphaScreen, 2 h; Potency, µM (series often up to 102 µM), actives largely listed as inhibitors; further: nearly all actives have a fitted effect of over 75% in size
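Using a bead-based AlphaScreen, monomethylated H3K9 product from 2 h room-temperature reactions (G9a 20 nM, peptide 500 nM, SAM 20 uM) was detected with 0.5 ug/mL rabbit anti-H3K9me1 antibody.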
GLS inhibitor: glutaminase GLS (human) inhibition | Potency, µM (doses to about 45.5 µM), actives largely listed as inhibitors | 410,000 compounds, 0.21% hits | AID 624170 | GLS enzymatic activity, qHTS titration
Target sequence (O94925 whole entry, looked up): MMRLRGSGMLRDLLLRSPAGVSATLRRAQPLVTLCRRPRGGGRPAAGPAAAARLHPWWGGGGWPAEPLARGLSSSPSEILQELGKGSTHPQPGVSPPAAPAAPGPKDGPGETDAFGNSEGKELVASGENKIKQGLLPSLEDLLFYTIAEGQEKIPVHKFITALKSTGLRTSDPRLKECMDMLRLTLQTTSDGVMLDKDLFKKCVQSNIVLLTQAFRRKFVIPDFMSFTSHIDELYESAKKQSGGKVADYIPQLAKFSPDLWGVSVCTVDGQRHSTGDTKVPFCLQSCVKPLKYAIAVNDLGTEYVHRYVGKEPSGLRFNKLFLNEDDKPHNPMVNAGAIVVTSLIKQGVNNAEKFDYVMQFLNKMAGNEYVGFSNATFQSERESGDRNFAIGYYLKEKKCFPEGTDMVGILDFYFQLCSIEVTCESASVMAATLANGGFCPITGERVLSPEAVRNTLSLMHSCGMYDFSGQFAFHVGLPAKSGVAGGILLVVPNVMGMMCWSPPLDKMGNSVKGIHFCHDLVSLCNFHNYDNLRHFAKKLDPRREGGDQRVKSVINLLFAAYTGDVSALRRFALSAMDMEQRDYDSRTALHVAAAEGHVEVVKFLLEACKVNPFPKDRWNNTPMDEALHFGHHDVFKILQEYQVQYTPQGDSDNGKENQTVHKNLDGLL
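Enzyme dispensed in phosphate buffer (45 mM, pH 8.2, 0.02% Tween-20), compounds pinned in, then 1 mM L-glutamine solution and the glutamate oxidase–HRP–Amplex Red mix added; fluorescence read immediately and again after 30 min at room temperature.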
HP1b chromo inh: blocks HP1-beta chromodomain binding to methylated histone tails. AlphaScreen HP1-beta / biotin-H3K9me3 peptide binding. 390,000 compounds, 0.56% hits. Potency, µM (highest dose often 114 µM), hits mostly inhibitors. P83916. AID 540317; further: nearly all actives have a fitted effect of over 70% in size
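Compound inhibition of the preformed complex between 50 nM HP1-beta and 50 nM biotinylated H3K9me3 peptide was read by AlphaScreen. Buffer was PBS pH 7.4 with 0.01% Tween-20. Incubations ran 30 min at room temperature, with 10 ug/mL donor/acceptor beads.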
Numbers stand for hits; [ ] = another dose, or the depositor's remark. A selection: hits, their analogues and other compounds. The true share with any hit is near 10%. The call rests on the fitted dose curve; in most records, active means well fitted curve in the direction sought with a large enough effect; inconclusive means small, poorly fitted or top-dose-only effect, or another doubt; inactive means no such curve, though single readings can be large; an effect the other way counts as inactive or inconclusive.

Screening CCCCn1c(SCC(=O)c2ccccc2)nc2sc3c(c2c1=O)CCCC3 returned JMJD2A Tudor inactive, BAZ2B inh inactive, G9a block inactive, GLS inhibitor inactive and HP1b chromo inh inactive.
`O=C(O)C/C=C(\NC(=O)OCc1ccccc1)C(=O)OCc1ccccc1` gave JMJD2A Tudor inactive, G9a block 50µM, GLS inhibitor inactive and HP1b chromo inh inactive.
`O=C(CSc1nc2ccc(S(=O)(=O)N3CCOCC3)cc2[nH]1)N1CCOCC1` gave JMJD2A Tudor 79µM, BAZ2B inh inactive, G9a block 1.8µM, GLS inhibitor inactive and HP1b chromo inh inconclusive.
Cc1noc(NS(=O)(=O)c2ccc(N/C=C/C(=O)c3ccncc3)cc2)c1C was read as JMJD2A Tudor inactive, BAZ2B inh inactive, G9a block inactive, GLS inhibitor inactive and HP1b chromo inh inactive.
`Cc1ccc(N(Cc2cc(=O)[nH]c3ccccc23)C(=O)CCl)c(C)c1` gave JMJD2A Tudor inactive, BAZ2B inh inactive, G9a block 50.1µM, GLS inhibitor inactive and HP1b chromo inh inactive.
Cc1cccc(C(=O)NNS(=O)(=O)c2ccc(F)cc2)c1 was read as JMJD2A Tudor inactive, BAZ2B inh inactive, GLS inhibitor inactive and HP1b chromo inh inactive.
For O=[N+]([O-])c1ccc(/C=N/Nc2nc(N3CCCCC3)nc(N3CCCCC3)n2)cc1 the results were JMJD2A Tudor inconclusive, BAZ2B inh inconclusive, GLS inhibitor inactive and HP1b chromo inh inactive.
Cn1c(C(=O)NCc2ccco2)cc2c(=O)[nH]c3ccccc3c21 was read as JMJD2A Tudor 100µM, BAZ2B inh inactive, G9a block inactive, GLS inhibitor inactive and HP1b chromo inh inactive.
Screening CCOc1ccccc1N1CC(C(=O)N2CCc3ccccc3C2)CC1=O (stereo not given) returned JMJD2A Tudor 28µM, BAZ2B inh inactive, G9a block inactive[12.7 µM], GLS inhibitor inconclusive and HP1b chromo inh inactive.
Screening COc1ccccc1C(=O)O/N=C1/CCCc2c1ccc(OC)c2[N+](=O)[O-] returned JMJD2A Tudor inactive, BAZ2B inh inactive, G9a block 50.1µM, GLS inhibitor inactive and HP1b chromo inh inactive.
CCCCCC(=O)N1C[C@@H](O)[C@H](n2cc(-c3ccc(F)cc3)nn2)C[C@@H]1c1ccccc1 was read as GLS inhibitor inactive.
Screening CCCCCOc1ccc(NC(=O)C(=O)NCCCn2ccnc2)cc1 returned JMJD2A Tudor inactive, BAZ2B inh inactive, G9a block inactive[12.7 µM], GLS inhibitor inactive and HP1b chromo inh inactive.
CCCOc1cccc(C2c3c(-c4ccccc4O)n[nH]c3C(=O)N2Cc2ccco2)c1 (stereo not given) was read as JMJD2A Tudor inconclusive, BAZ2B inh inconclusive, G9a block inactive, GLS inhibitor inactive and HP1b chromo inh inactive.
For CCc1ccc(C(=O)c2cnc3ccc(F)cc3c2S(=O)(=O)c2ccccc2)cc1 the results were JMJD2A Tudor inactive, BAZ2B inh inconclusive, G9a block inconclusive, GLS inhibitor inactive and HP1b chromo inh inactive.
`COc1ccc(N2CCN(C(=O)NC3CCCCC3)CC2)cc1` gave JMJD2A Tudor inactive, BAZ2B inh inactive, G9a block inconclusive, GLS inhibitor inactive and HP1b chromo inh inactive.
Cc1ccc(C(=O)C[n+]2cc(Br)cc(Br)c2)cc1[N+](=O)[O-] was read as JMJD2A Tudor inconclusive, BAZ2B inh inconclusive, G9a block 50µM, GLS inhibitor inactive and HP1b chromo inh inactive.
N#CC1=C(c2ccccc2)/C(=C/c2ccccc2)OC1=O was read as JMJD2A Tudor inconclusive, BAZ2B inh 22µM, G9a block 13µM, GLS inhibitor inactive and HP1b chromo inh inconclusive.
O=C(Cn1c2[n+](c3ccc(C(F)(F)F)cc31)CCCCC2)Nc1ccc(Br)cc1 was read as JMJD2A Tudor inactive, BAZ2B inh inconclusive, G9a block 35µM, GLS inhibitor inactive and HP1b chromo inh inactive.
Screening CCOC(=O)CC(=O)CSc1ccc2nnc(-c3ccc(F)cc3)n2n1 returned JMJD2A Tudor inactive, BAZ2B inh inactive, G9a block inactive, GLS inhibitor inactive and HP1b chromo inh inactive.
For Cc1ccc(-c2nc3cc(C(C)C)ccc3o2)cc1NC(=O)c1cc([N+](=O)[O-])ccc1N1CCOCC1 the results were JMJD2A Tudor inactive, BAZ2B inh 89.1µM, G9a block inactive, GLS inhibitor inactive and HP1b chromo inh inactive.
